# Reference: PubChem BioAssay AID1010 (Sanford-Burnham Center for Chemical Genomics, 2008)
# In all, about 48,000 compounds went through this assay and about 160 (0.33%) were called active. The entries come from a sample that favours actives as a whole. A number with no mark means an inactive call.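 How the source made its calls: active means survival measured by cellular ATP above 50% at 15 µg/ml in the first screen; inactive means the rest.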
# Experiment: protection against thapsigargin ER stress killing – CSM14.1 cells, ATP luminescence, primary screen (AID 1010);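 further: cell death triggered by about 15 µM thapsigargin; ATP read 24 h after thapsigargin was added; plate controls were thapsigargin with DMSO for no effect and DMSO without thapsigargin for full effect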
# Settings: CSM14.1 thapsigargin ER stress survival, hits give high values, screened at 15 µg/mL (by protocol)
row,Compound,relative survival (cellular ATP)
1,O=C(CCN1C(=O)c2cccc3cccc(c23)C1=O)OCCCc1ccncc1,5.7%
2,O=C1/C(=C/c2ccc(F)cc2)SC(=S)N1c1ccc(F)cc1,-1.4%
3,Oc1c(/C=C2/C=Nc3ccccc32)sc(=S)n1Cc1ccccc1,11%
4,COc1ccc(CCN2C(=O)CC(Cc3ccc(Cl)cc3)C2=O)cc1OC (centres undefined),10.7%
5,CC(=O)N(C1=C(Cl)C(=O)c2ccccc2C1=O)c1cccc(Br)c1,11.1%
6,C/C(CC(=O)Nc1ccc(Nc2ccccc2)cc1)=N\NC(=O)c1ccccc1C,16.5%
7,O=C(NCc1cccnc1)c1cnn2c(C(F)(F)F)cc(-c3cccs3)nc12,2.5%
8,COc1cc(NC(=O)c2cc(Cl)c(OC)c(Cl)c2)ccc1NC(=O)c1ccco1,-1.3%
9,COc1ccccc1C(=O)NN1C(=O)/C(=C2/C(=O)N(CC(=O)O)c3ccccc32)SC1=S,25.3%
10,CONC(=O)c1ccc(C(=O)c2cc(OC)ccc2OC)cc1,6.5%
11,C/C(CC(=O)Nc1cccc2ccccc12)=N\NC(=O)c1ccoc1C,5.7%
12,COc1ccc(N2C(=O)c3ccc(C(=O)Nc4cccc(O)c4)cc3C2=O)cc1,2%
13,CCN(CC)c1ccc(Nc2nc(-c3sc(C)nc3C)cs2)cc1,49.2%
14,CC(=O)Nc1ccc(S(=O)(=O)Nc2ccc(Br)c(Cl)c2)cc1,5.8%
15,CC1(C)CC(=O)C2=C(C1)NC1=C(C(=O)CC(C)(C)C1)C2c1ccccc1Cl,9.2%
16,O=C(O)CCN1C(=O)/C(=C/c2ccc(-c3cc(Cl)ccc3Cl)o2)SC1=S,64% (active)
17,CCCCc1ccc(/C=N/Nc2ccc([N+](=O)[O-])cc2)s1,5%
18,C/C(Cn1nnc([N+](=O)[O-])n1)=N/NC(=O)Cc1ccccc1,-8.3%
19,Cn1nc(-c2ccc(Br)cc2)cc1N,-2.2%
20,CC(=O)N1C(=O)c2cccc3cccc1c23,17.3%
21,O=C(O)c1cc(-c2ccc(/C=N/Nc3ccc(Cl)c(Cl)c3)o2)ccc1Cl,-2.2%
22,O=c1[nH]c(=S)n(-c2cccc(Cl)c2)c(O)c1/C=C1/C=CC=N1,8.4%

row,Compound,relative survival (cellular ATP)
1,Cc1cc(OCC(=O)Nc2ccccc2C(N)=O)cc(C)c1Cl,2.7%
2,O=C(NCCCCOc1ccccc1)C(O)(c1ccccc1)c1ccccc1,5.8%
3,COc1cc(C2Nc3ccc4ccccc4c3C3=C2C(=O)CC(C)(C)C3)c(Br)cc1O (centres undefined),1.3%
4,Cc1nn(C(=O)C23CC4CC(CC(C4)C2)C3)c(C)c1Sc1ccc([N+](=O)[O-])cc1,6.7%
5,Cc1c(OCC(=O)c2ccc(F)cc2)ccc2c3c(c(=O)oc12)CCCC3,0.4%
6,CC(C)(C)C(=O)CN1C2=NCCN2c2ccccc21,-3.6%
7,CCOc1nc(-c2ccccc2)cc(-c2ccc(Br)cc2)n1,1.9%
8,O=C(NC1CCCCCC1)c1ccc([N+](=O)[O-])o1,-27.9%
9,CCOCCOCCN1C(=O)c2ccccc2C1=O,6.5%
10,COC(=O)c1ccc(/C=C2\SC(=S)N(CCCC(=O)Nc3nccs3)C2=O)cc1,-4%
11,COc1ccc(/C(O)=C2/C(=O)C(=O)N(CCCCCC(=O)O)C2c2ccccc2)cc1 (centres undefined),2.4%
12,COc1ccc(C(=O)Nc2sc3c(c2C(N)=O)CCCC3)cc1,13.7%
13,Cc1cccc(C)c1OCC(=O)Nc1sc2c(c1C(N)=O)CCC2,10.1%
14,Cc1ccc([N+](=O)[O-])cc1NC(=O)C12CC3CC(CC(C3)C1)C2,-1.4%
15,CCN(CC)S(=O)(=O)c1ccc(NC(=O)c2ccc(OC)c(I)c2)cc1,0.8%
16,CSCCOC(=O)COc1ccc(/C=N/NC(=O)c2ccc(CN3CCOCC3)cc2)cc1,9.5%
17,CC1(C)Nc2ccc(OC(=O)c3ccccc3Br)cc2-c2c1ssc2=S,-1%
18,O=c1nc2cc3[nH]c4c(=O)c5ccccc5c4[nH]c3cc2n1,12.2%
19,COc1ccc(C2CC(=O)C3=C(C2)Nc2ccccc2NC3c2cccc(C)c2)cc1 (centres undefined),102% (active)
20,NC(=O)c1ccccc1N=Cc1ccccc1[N+](=O)[O-],1.7%
21,Cc1cc(NC(=O)COC(=O)/C=C/c2ccc([N+](=O)[O-])cc2)no1,1.8%
22,COc1ccc(C2/C(=C(\O)c3ccccc3)C(=O)C(=O)N2CCCCCC(=O)O)c(OC)c1 (centres undefined),-3.4%

row,Compound,relative survival (cellular ATP)
1,COc1ccc(C2Sc3ccccc3NC3=C2C(=O)c2ccccc23)cc1 (centres undefined),5.1%
2,Cc1[nH]n(-c2ccccc2)c(=O)c1C(c1ccc(C(F)(F)F)cc1)c1c(C)[nH]n(-c2ccccc2)c1=O,4.8%
3,Cc1ccccc1NC(=S)N1CCN(c2cccc(Cl)c2)CC1,6.6%
4,COc1ccc(C2C3=C(CC(C)(C)CC3=O)Nc3ccccc3N2C(=O)c2ccc(Cl)cc2)cc1OC (centres undefined),59.4% (active)
5,CC1=NN(c2ccc(S(N)(=O)=O)cc2)C(=O)/C1=C\c1ccc(-c2cc([N+](=O)[O-])ccc2C)o1,-4.8%
6,CSc1ccc(CN2CCN(C(=O)c3cccc(F)c3)CC2)cc1,7.7%
7,Cn1cc(/C=C2/SC(=S)N(c3ccccc3)C2=O)c2ccccc21,6.8%
8,NS(=O)(=O)c1ccc(CCNC(=O)c2cccs2)cc1,-2.4%
9,CCCOc1ccc(/C=C2\C(=O)NN(c3ccccc3)C2=O)cc1OC,4.3%
10,COc1ccc(C2CC(=O)C3=C(C2)Nc2ccccc2NC3c2cccc(Cl)c2)cc1 (centres undefined),6.7%
11,O=C(Nc1ccc(Br)c(Cl)c1)C(c1ccccc1)c1ccccc1,4.5%
12,Cc1cc(Cl)ccc1NC(=O)CCc1ccccc1,5.6%
13,CN1C(=O)C(=Cc2cc(Br)c(O)c(I)c2)C(=O)N(C)C1=O,-1%
14,COc1cccc(/C=N/N2CCN(Cc3ccc(Cl)cc3)CC2)c1,-4.1%
15,O=C(NC(CO)(CO)CO)c1cccc(-c2ccc(O)cc2)c1,-1.2%
16,O=C(CNC(=O)C(c1ccccc1)c1ccccc1)N/N=C/c1cn[nH]c1-c1ccccc1,49.7%
17,CCn1c(C(O)c2cc(OC)ccc2OC)nc2ccccc21 (centres undefined),1.7%
18,CCN(C(=O)c1ccccc1)c1ccccc1,-4.6%
19,Cc1ccc(NC(=O)CC2Nc3cc(C)c(C)cc3NC2=O)cc1 (centres undefined),6.1%
20,Cc1ccc(C2=NNC(c3ccc(Cl)cc3Cl)S2)cc1 (centres undefined),-7.4%
